From the supplement of paper PMC7156485
± gives the standard deviation of the averaged measurements.

Key:
Conditions in all cases: concentration: 10 µM; 24 h
[1] = system: HCC1569; assay: cell number relative to DMSO (% of DMSO); higher = more cells (less growth inhibition / toxicity)
Procedure, shortened: (§1)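 Cells were seeded at 800 per well in 384-well plates with RPMI containing 10% FBS; both HCC1569 and TDF lines were used. Compounds were added at 10 µM for 24 h at 37 °C, in triplicate, before fixation in 3.7% formaldehyde and staining with a rabbit anti-H1.0 antibody, an AlexaFluor 647 secondary and DAPI. H1.0 nuclear intensity or cell number is reported as percent of the plate control using the median of replicates, and HCC1569 values were smoothed for positional effects.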

[2] = system: TDF; assay: as above
Procedure, shortened: as §1

[3] = system: TDF; assay: H1.0 immunofluorescence intensity relative to DMSO (% of DMSO); higher = stronger H1.0 induction, active = 120 or more
Procedure, shortened: as §1

[4] = system: HCC1569; assay: H1.0 immunofluorescence intensity relative to DMSO (% of DMSO); higher = stronger H1.0 induction, active = 140 or more
Procedure, shortened: as §1
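Wherever H1.0 immunofluorescence intensity relative to DMSO is given: TDF is a line of transformed human dermal fibroblasts of mesenchymal origin.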
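Wherever cell number relative to DMSO is given: TDF denotes transformed human dermal fibroblasts of mesenchymal origin.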

| SMILES | cell number [1] | cell number [2] | H1.0 immunofluorescence intensity [3] | H1.0 immunofluorescence intensity [4] |
| --- | --- | --- | --- | --- |
| O=C1Nc2ccccc2C1=C1Nc2ccccc2C1=O [Indirubin] | 97.2 | 94.7 | 105 (inactive) | 102 (inactive) |
| CNC(=O)C1OC(n2cnc3c(NCc4ccc(N)cc4)ncnc32)C(O)C1O (stereo not drawn) | 99.9 | 98.3 | 93.8 (inactive) | 90.6 (inactive) |
| COc1cc(CCC(C)=O)ccc1O [Vannilylacetone] | 105 | 90.8 | 95.6 (inactive) | 93.5 (inactive) |
| Cl.Cl.O=C(O)COCCN1CCN(C(c2ccccc2)c2ccc(Cl)cc2)CC1 (stereo not drawn) [Cetirizine 2HCl] | 98.9 | 102 | 94.3 (inactive) | 104 (inactive) |
| Br.CN1C2CCC1CC(OC(=O)C(O)c1ccccc1)C2 (racemic) [DL-Homatropine hydrobromide] | 106 | 109 | 91.5 (inactive) | 85.8 (inactive) |
| CCCCCCCCCCCCCCCC(=O)OC(CC(=O)O)C[N+](C)(C)C.[Cl-] (racemic) [Palmitoyl-DL-Carnitine chloride] | 94.9 | 101 | 104 (inactive) | 110 (inactive) |
| COC(=O)c1ccc(O)c2[nH]c3c(C=O)c(O)cc(=O)c-3nc12 [Lomofungin] | 105 | 117 | 94.3 (inactive) | 101 (inactive) |
| CCCCCC(O)C=CC1C(O)CC(O)C1CC(=O)CCCCC(=O)O (stereo not drawn) [6-Keto-prostaglandin F1a] | 101 | 91.3 | 102 (inactive) | 108 (inactive) |
| O=C(NCCCCCCNC(=O)ON=C1CCCCC1)ON=C1CCCCC1 | 96.6 | 100 | 98 (inactive) | 97.1 (inactive) |
| COc1cc2nc(N3CCN(C(=O)C4COc5ccccc5O4)CC3)nc(N)c2cc1OC.CS(=O)(=O)O (stereo not drawn) [Doxazosin mesylate] | 99.9 | 103 | 95.5 (inactive) | 110 (inactive) |
| CCc1nn(CCCN2CCN(c3cccc(Cl)c3)CC2)c(=O)n1CCOc1ccccc1 | 92.2 | 95 | 95.3 (inactive) | 122 (inactive) |
| CSc1nc(-c2ccnc(NC(C)c3ccccc3)c2)c(-c2ccc(F)cc2)[nH]1 (stereo not drawn) [p38 MAP Kinase Inhibitor III] | 94.8 | 107 | 95.2 (inactive) | 113 (inactive) |
| CCC12CCCN3CCc4c(n(c5ccccc45)C(=O)C1)C32 (single isomer, unassigned; (-)) [(-)-Eburnamonine] | 83.7 | 58.5 | 118 (inactive) | 113 (inactive) |
| NC(=O)c1cc[n+](CC2=C(C(=O)[O-])N3C(=O)C(NC(=O)C(c4ccccc4)S(=O)(=O)[O-])C3SC2)cc1.[Na+] (stereo not drawn) [Cefsulodin sodium salt hydrate] | 99.1 | 104 | 94.6 (inactive) | 94.3 (inactive) |
| Cn1ccc(NC(=O)c2cc(Oc3ccc(C(=O)N4CCC4)c(F)c3)c3c(c2)OC(C)(C)C3)n1 | 103 | 94.2 | 102 (inactive) | 105 (inactive) |
| CCCCCC(O)C=CC=CCC=CCC=CCCCC(=O)O (stereo not drawn) | 103 | 100 | 96.7 (inactive) | 99.7 (inactive) |
| CC(CCC(=O)NCCS(=O)(=O)O)C1CCC2C3C(O)CC4CC(O)CCC4(C)C3CC(O)C12C (stereo not drawn) [Taurocholic acid] | 101 | 104 | 97.8 (inactive) | 111 (inactive) |
| COC(=O)c1ccccc1O [Methyl salicylate] | 100 | 104 | 92.2 (inactive) | 113 (inactive) |
| CCCCCC=CCC=CCCCCCCCC(N)=O [Linoleamide] | 99.8 | 94.8 | 99.6 (inactive) | 99.2 (inactive) |
| CN(C(=O)CCCOc1ccc2[nH]c(=O)ccc2c1)C1CCCCC1 [Cilostamide] | 100.9 ± 0.88 | 109 ± 5 | 96.9 (inactive) | 98.1 (inactive) |
| COCc1c(C(C)C)nc(C(C)C)c(C=CC(O)CC(O)CC(=O)O)c1-c1ccc(F)cc1 (stereo not drawn) [Cerivastatin] | 97.3 | 39 | 166 (active) | 98.3 (inactive) |
| COCCOC(=O)C1=C(C)NC(C)=C(C(=O)OC(C)C)C1c1cccc([N+](=O)[O-])c1 (stereo not drawn) [Nimodipine] | 100 ± 2.9 | 106 ± 3.4 | 91.6 (inactive) | 104 (inactive) |
